The source of these data is PubChem BioAssay (NCI).

Compounds without any hit were thinned out: in the full panel of roughly 83,000, 20% have a hit.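 Testing used 96-well plates and a 48-hour single-concentration exposure. Example: -40 means 40% of the starting cells died.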 Unmarked numbers belong to inactive results. Calls of active or inactive are those of the source. How the source made its calls: active means growth percent below 10; inactive means the rest.

For this assay, the system named is SF-268 CNS. Description: NCI-60 one-dose screen, 48 h (100 = growth as untreated, 0 = no growth, -100 = all killed). Conditions: 10 µM unless noted.
In the case of `Cc1cccc(NC(=O)Nc2ccc(-c3ccc4c(c3)NC(=O)/C4=C\c3ccc[nH]3)cc2)c1`, the growth is 95.2%.
As to `Cc1cc2nc3c4cc(C=O)ccc4n(CCN(C)C)c3nc2cc1C`, the growth is 37.3%.
In the case of `c1ccc2c(-c3nccs3)c[nH]c2c1`, the growth is 96.7%.
Under `COc1cc(NC(C)CCCNC(=O)CCC(=O)NCCCNCCCCCCCCCCNCCCNC(=O)CCC(=O)NCCCC(C)Nc2cc(OC)cc3cccnc23)c2ncccc2c1` (stereo not drawn) stands 66% [8 µM]; under `O=C1c2ccc3c4c(ccc(c24)C(=O)N1CCCNCc1ccccc1)C(=O)N(CCCNCc1ccccc1)C3=O`, -71.4% (active); under `COc1ccc(CNCCN2C(=O)c3ccc4c5c(ccc(c35)C2=O)C(=O)N(CCNCc2ccc(OC)c(OC)c2OC)C4=O)c(OC)c1OC`, -2.06% (active).
For `CCN(CC)c1ccc(C(=O)c2ccccc2)cc1` the value was 96.9%; for `COc1cc2c(c(O)c1Cl)C(=O)c1c(O)cc(C[C@H](C)O)cc1[C@H]2[C@H]1c2cc(C[C@H](C)O)cc(O)c2C(=O)c2c1cc(OC)c(Cl)c2O`, 21.4%; for `Nc1c(C(=O)Nc2cccc3cnccc23)sc2nc3c(cc12)C(=O)CCC3`, 96.4%.
For the molecule `O=C(CCN1CCCC1)Nc1ccc2c(Nc3ccc(F)cc3)c3ccccc3nc2c1`, the growth was 16.3%.
As for `COc1cc2c(cc1OC)C(=O)/C(=C/c1cc(C)c(O)c(C)c1)S2`, the growth is 72.9%.
In the case of `CCCCCN1C=C/C(=C\C(=O)N(C)c2ccc(Oc3ccccc3)cc2)c2ccccc21`, the growth was 87.8%.
In the case of `C/C(=N\Nc1cc(C)nc2ccc(Br)cc12)c1ccc([N+](=O)[O-])cc1`, the growth was 97.8%.
For the molecule `N/C(=N\C(N)=N\c1nc2ccccc2s1)c1ccnc(Br)c1`, the growth was 50%.
Take `COc1cc(/C=N/NC(=O)c2cnn3c2NC(c2ccccc2)C3)ccc1Oc1ccccc1` (stereo not drawn): the growth is 45.2%.
Regarding `COc1cc(-c2n/c(=C\c3c(O)[nH]c4ccc(Cl)cc34)cc3c2=Nc2ccccc2-3)ccc1F`, the growth was -40.1% (active).
With `c1ccc2c(-c3c[nH]c4ccccc34)c3c(cc2c1)[nH]c1ccccc13`, the growth was 66.7%.
For `C=C(C)[C@@H]1CC[C@]2(CN)CC[C@]3(C)[C@H](CC[C@@H]4[C@@]5(C)CCCNC(C)(C)[C@@H]5CC[C@]43C)[C@@H]12`, the growth was 22.9%.
Regarding `CCOC(=O)/C(C#N)=C1/NNC(=Nc2cccnc2)S1`, the growth was 100%.
Turning to `O=C1c2ccc3c4c(ccc(c24)C(=O)N1CCCNCc1ccccc1Cl)C(=O)N(CCCNCc1ccccc1Cl)C3=O`, the growth was -30.2% (active).
With `CCN(CC)c1ccc(/C=N/NC(=O)CSc2nc3ccccc3c(=O)n2Cc2ccc(S(N)(=O)=O)cc2)c(O)c1`, the growth is 18.6%.
For `COc1cc(/C=C/c2cc(O)c(C(C)=O)c(O)c2)cc2c1O[C@]1(C)CC[C@@H](O)C(C)(C)[C@H]1C2` the value was 55.8%; for `O=C(CCN1CCCC1)Nc1ccc2c(NCCCc3ccccc3)c3ccccc3nc2c1`, 21%; for `CCSCC1CC(O)(c2ccccc2)CC(c2ccc(F)cc2)O1` (stereo not drawn), 20%.
Consider `N/C(=N\C(N)=N\c1nc2ccccc2s1)c1cnccn1`, for which the growth was 26.5%.
Regarding `C#CCNC(=O)[C@]1(C)CC[C@]2(C)CC[C@@H]3C(=CC[C@H]4[C@@]3(C)CC[C@H]3C(C)(C)C(=O)CC[C@]43C)[C@@H]2C1`, the growth was 95.7%.
With `CCc1ccc(CNc2ccc(N3CCOCC3)c(C(=O)O)c2)cc1`, the growth was 95.6%.
On to `COc1ccc(/C=N/NC(=O)c2cnn3c2NC(c2ccccc2)C3)cc1OC` (stereo not drawn), for which the growth is 73.7%.
`N#CC1=C(/N=C/c2ccccc2)Oc2c(ccc3ccccc23)C1c1ccc([N+](=O)[O-])cc1` (stereo not drawn): the growth was 89.2%.
Take `O=C(Cc1ccccc1)NNc1nc(Cl)nc(N2CCN(C(c3ccccc3)c3ccccc3)CC2)n1`: the growth is 100%.
Regarding `COC(=O)C1=C(C(=O)ON)[C@@H]2C=C[C@@]1([C@@H](Cc1ccccc1)Nc1ccccc1)O2`, the growth was 93.9%.
On to `CCCOC(=O)N[C@H]1CCc2c(Cl)c(OC)c(OC)c(OC)c2-c2ccc(SC)c(=O)cc21`, for which the growth was 24.7%.
Take `CCN(CC)CCCC(C)Nc1cc(O)cc2cccnc12` (stereo not drawn): the growth is 98.6%.
For the molecule `O=C1c2ccc3c4c(ccc(c24)C(=O)N1CCCNCc1ccccc1F)C(=O)N(CCCNCc1ccccc1F)C3=O`, the growth is -65.1% (active).
Regarding `CC1=CCC(OC(=O)C(C)(O)CCC(O)(C(=O)OC2(C)C=CC(O)(C(C)C)CC2)C(C)C)(C(C)C)CC1` (stereo not drawn), the growth was 101%.
Under `CCCCCCNC(=O)Nc1ccc2cc3ccc(NC(=O)NCCCCCC)cc3nc2c1` stands -62.8% (active); under `C[C@H]1[C@H](C)CC[C@]2(C(=O)NCC#CCN3CCN(C)CC3)CC[C@]3(C)C(=CC[C@@H]4[C@@]5(C)Cc6c([nH]c7ccccc67)C(C)(C)[C@@H]5CC[C@]43C)[C@H]12`, 82.5%; under `O=C(/C=C(/C=C/c1coc2ccccc12)OB(F)F)/C=C/c1coc2ccccc12`, 93.4%.
